The target in assay [1] is Myc proto-oncogene protein (Homo sapiens) (UniProt P01106). The experiment in a line: ATG_Myc_CIS: Attagene CIS-FACTORIAL HepG2 Assay for human Myelocytomatosis (Myc) Proto-Oncogene Transcription Factor (AID 2282990; active = hit-call score of the fitted dose curve at least 0.9, where 1 is the maximum; inactive = score below 0.9). The conditions noted are these: HepG2, Attagene cis-reporter transcription factor activity; actives raise or lower the signal. The essentials: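 Cells of the HepG2 human liver line bear multiple cis-driven reporter transcription units. Reporter mRNA after 24 h exposure is reverse-transcribed, amplified, labelled and resolved by capillary electrophoresis, with gain- or loss-of-signal fitting relative to DMSO.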
Chain of Myc proto-oncogene protein (Homo sapiens) (P01106 whole entry, looked up): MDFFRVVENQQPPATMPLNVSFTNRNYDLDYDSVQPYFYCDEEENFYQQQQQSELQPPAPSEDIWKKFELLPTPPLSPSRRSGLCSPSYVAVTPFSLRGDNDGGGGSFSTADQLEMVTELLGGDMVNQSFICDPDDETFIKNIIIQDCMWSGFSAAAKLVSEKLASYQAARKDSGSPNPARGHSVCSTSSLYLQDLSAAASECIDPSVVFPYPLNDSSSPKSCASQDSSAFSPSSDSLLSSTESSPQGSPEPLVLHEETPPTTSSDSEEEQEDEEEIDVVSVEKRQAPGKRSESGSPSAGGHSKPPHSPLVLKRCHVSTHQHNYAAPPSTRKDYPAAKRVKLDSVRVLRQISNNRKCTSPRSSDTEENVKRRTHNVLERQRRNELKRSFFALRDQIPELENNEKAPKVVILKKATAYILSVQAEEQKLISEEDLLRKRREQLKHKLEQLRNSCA

A short description of assay [2]: ATG_NRF2_ARE_CIS: Attagene CIS-FACTORIAL HepG2 Assay for human Nuclear Factor Erythroid 2 Related Factor 2 (NFR2) response to Antioxidant Response Elements (ARE) (AID 2282992; active = hit-call score of the fitted dose curve at least 0.9, where 1 is the maximum; inactive = score below 0.9;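 as to AC50: reporter mRNA level measured by RT-PCR and capillary electrophoresis fluorescence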). Particulars: HepG2 Attagene ARE/NRF2 reporter, transcription factor activity; actives raise or lower the signal. The essentials: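 Transient MRTU transfection of HepG2; 24 h compound exposure; TriZol RNA, RT with oligo(dT), PCR, 6-FAM primer extension, HpaI cut, CE. Bidirectional fit vs DMSO.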

A short description of assay [3]: ATG_Oct_MLP_CIS: Attagene CIS-FACTORIAL HepG2 Assay for human Octamer-Binding Transcription Factor (Oct) (AID 2282993; active = hit-call score of the fitted dose curve at least 0.9, where 1 is the maximum; inactive = score below 0.9). The conditions noted are these: HepG2 Attagene cis-factorial Oct reporter, mRNA; actives raise or lower the signal. A digest of the protocol:
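Transfected HepG2 cells, 24 h treatment. Reporter mRNA quantified by RT-PCR–capillary electrophoresis; bidirectional fitting against DMSO.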

Assay [4] addresses human Peroxisome Proliferator-activated Receptor alpha (PPARa), PPARA (gene 5465) (UniProt Q07869). In words: ATG_PPARa_TRANS: Attagene TRANS-FACTORIAL HepG2 Assay for human Peroxisome Proliferator-activated Receptor alpha (PPARa) (AID 2283001).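 As to AC50: potency for gain of reporter signal over DMSO so agonist or activator.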 The essentials: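 Read-out is fluorescence of reporter cDNA fragments resolved by capillary electrophoresis after RT-PCR. Human HepG2 liver cells carried transfected PPARa-Gal4 chimera and GAL4-UAS reporter units, treated 24 h; activity scored as increase over DMSO.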

Assay [5] concerns the target human Peroxisome Proliferator-activated Receptor delta (PPARd), PPARD (gene 5467) (UniProt Q03181). In words: ATG_PPARd_TRANS: Attagene TRANS-FACTORIAL HepG2 Assay for human Peroxisome Proliferator-activated Receptor delta (PPARd) (AID 2283002). The essentials:
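Cell-based TRANS reporter: HepG2, transient MRTU transfection, 24 h exposure. Readout = reporter mRNA (RT-PCR/CE, 6-FAM). Gain-of-signal fit vs DMSO control.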

Assay [6] deals with Peroxisome proliferator-activated receptor gamma (Homo sapiens) (UniProt P37231). In words: ATG_PPARg_TRANS: Attagene TRANS-FACTORIAL HepG2 Assay for human Peroxisome Proliferator-activated Receptor-gamma (PPARg) (AID 2283007). A digest of the protocol:
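Chimeric NR-Gal4 transactivation is measured in transiently transfected HepG2 cells by reporter mRNA induction at 24 h. Detection uses RT-PCR with fluorescent labelling and capillary electrophoresis; DMSO defines baseline.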

The target of assay [7] is Nuclear receptor subfamily 1 group I member 2 (Homo sapiens) (UniProt O75469). In words: ATG_PXR_TRANS: Attagene TRANS-FACTORIAL HepG2 Assay for human Pregnane X Receptor (PXR) (AID 2283008). A digest of the protocol:
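Read-out is fluorescence of labelled reporter cDNA fragments separated by capillary electrophoresis after RT-PCR and HpaI digestion. Source: HepG2 cells carrying PXR-GAL4/UAS reporter constructs, treated 24 h; activity fitted upward relative to DMSO.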

Assay [8] addresses human Retinoic Acid Receptor gamma (RARg), RARG (gene 5916) (UniProt P13631). In words: ATG_RARg_TRANS: Attagene TRANS-FACTORIAL HepG2 Assay for human Retinoic Acid Receptor gamma (RARg) (AID 2283009). A digest of the protocol:
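HepG2 transiently transfected with GAL4-UAS reporter units and chimeric NR-Gal4 constructs; 24 h compound exposure. Reporter mRNA quantified by RT-PCR, FAM labeling, HpaI digestion and capillary electrophoresis; gain-of-signal versus DMSO.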

The target of assay [9] is human Retinoic Acid Receptor beta (RARb), RARB (gene 5915) (UniProt P10826). In words: ATG_RARb_TRANS: Attagene TRANS-FACTORIAL HepG2 Assay for human Retinoic Acid Receptor beta (AID 2283004). A digest of the protocol:
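Induction of reporter mRNA from a chimeric RARb-Gal4 construct was measured by RT-PCR, FAM labelling, HpaI digestion and capillary electrophoresis. Measurements followed 24 h compound treatment of transiently transfected human HepG2 liver cells, with DMSO as baseline.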

Assay [10] deals with Retinoic acid receptor alpha (Homo sapiens) (UniProt P10276). In words: ATG_RARa_TRANS: Attagene TRANS-FACTORIAL HepG2 Assay for human Retinoic Acid Receptor alpha (RARa) (AID 2283005). The essentials:
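Reporter transcripts, measured by RT-PCR with fluorescent labeling and capillary electrophoresis after 24 h dosing, reflect activity of an exogenous human RARa–GAL4 fusion in transiently transfected HepG2. Fitted for increase relative to DMSO.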

The target in assay [11] is human RAR-related Orphan Receptor gamma (RORg), RORC (gene 6097) (UniProt P51449). In words: ATG_RORg_TRANS: Attagene TRANS-FACTORIAL HepG2 Assay for human RAR-related Orphan Receptor gamma (RORg) (AID 2283011). The essentials:
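Reporter transcripts from a transfected RORg-GAL4 chimera in HepG2 cells were quantified 24 h after dosing by RT-PCR, 6-FAM labelling, HpaI digestion and capillary electrophoresis; increases over DMSO baseline were fitted.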

The target of assay [12] is human RAR-related Orphan Receptor beta (RORb), RORB (gene 6096) (UniProt Q92753). The experiment in a line: ATG_RORb_TRANS: Attagene TRANS-FACTORIAL HepG2 Assay for human RAR-related Orphan Receptor beta (RORb) (AID 2283010). The essentials:
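HepG2 cells transiently transfected with GAL4-UAS reporter units expressing chimeric NR-Gal4 protein; reporter mRNA measured 24 h after dosing by RT-PCR, 6-FAM labelling and capillary electrophoresis. Gain-of-signal fitted relative to DMSO baseline.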

Assay [13] addresses Cellular tumor antigen p53 (Homo sapiens) (UniProt P04637). The experiment in a line: ATG_p53_CIS: Attagene CIS-FACTORIAL HepG2 Assay for human p53 Transcription Factor (AID 2282994; active = hit-call score of the fitted dose curve at least 0.9, where 1 is the maximum; inactive = score below 0.9). Particulars: HepG2 p53 cis-element reporter, Attagene mRNA; actives raise or lower the signal. The essentials: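 HepG2, transient MRTU transfection (cis promoter elements, endogenous TFs); 24 h dosing; RNA isolation, RT-PCR, 6-FAM primer extension, HpaI digest, CE fluorescence; bidirectional fit vs DMSO.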

In general, AC50 refers to the concentration at which the activity in the assay is half-maximal.

Results filed as inconclusive are left out. Active and inactive are the calls of the source. The calls were made as follows, unless noted: active = hit-call score of the fitted dose curve at least 0.9, where 1 is the maximum; inconclusive = response in the unintended direction; inactive = score below 0.9.

Chain of human RAR-related Orphan Receptor beta (RORb), RORB (gene 6096) (Q92753 whole entry, looked up, the tested form may be a part): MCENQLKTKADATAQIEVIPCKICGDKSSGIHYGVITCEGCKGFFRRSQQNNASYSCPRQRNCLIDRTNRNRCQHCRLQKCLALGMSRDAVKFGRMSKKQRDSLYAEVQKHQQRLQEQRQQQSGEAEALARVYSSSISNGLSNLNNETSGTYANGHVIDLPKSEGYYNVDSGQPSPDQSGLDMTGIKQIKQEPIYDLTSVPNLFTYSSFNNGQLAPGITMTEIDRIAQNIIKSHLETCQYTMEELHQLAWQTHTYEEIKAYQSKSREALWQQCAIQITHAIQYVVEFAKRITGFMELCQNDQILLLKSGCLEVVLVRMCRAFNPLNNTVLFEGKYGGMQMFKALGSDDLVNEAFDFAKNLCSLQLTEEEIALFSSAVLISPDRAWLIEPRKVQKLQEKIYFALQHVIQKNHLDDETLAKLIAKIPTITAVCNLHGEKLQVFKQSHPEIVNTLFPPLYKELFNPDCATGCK
Chain of Peroxisome proliferator-activated receptor gamma (Homo sapiens) (P37231 whole entry, looked up, the tested form may be a part): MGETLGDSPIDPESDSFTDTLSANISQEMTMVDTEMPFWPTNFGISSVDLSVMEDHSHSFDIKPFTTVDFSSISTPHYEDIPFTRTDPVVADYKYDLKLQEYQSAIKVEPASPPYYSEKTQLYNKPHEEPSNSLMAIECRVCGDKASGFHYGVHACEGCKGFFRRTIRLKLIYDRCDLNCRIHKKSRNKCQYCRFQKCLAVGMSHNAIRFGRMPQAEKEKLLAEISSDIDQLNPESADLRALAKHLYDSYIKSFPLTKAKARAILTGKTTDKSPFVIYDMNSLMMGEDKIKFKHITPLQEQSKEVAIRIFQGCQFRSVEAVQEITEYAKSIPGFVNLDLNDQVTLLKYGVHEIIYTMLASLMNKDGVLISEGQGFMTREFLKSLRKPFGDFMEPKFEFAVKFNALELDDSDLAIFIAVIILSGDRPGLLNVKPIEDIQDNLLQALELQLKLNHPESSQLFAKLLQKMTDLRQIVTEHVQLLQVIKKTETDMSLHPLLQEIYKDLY
Chain of human Peroxisome Proliferator-activated Receptor alpha (PPARa), PPARA (gene 5465) (Q07869 whole entry, looked up, the tested form may be a part): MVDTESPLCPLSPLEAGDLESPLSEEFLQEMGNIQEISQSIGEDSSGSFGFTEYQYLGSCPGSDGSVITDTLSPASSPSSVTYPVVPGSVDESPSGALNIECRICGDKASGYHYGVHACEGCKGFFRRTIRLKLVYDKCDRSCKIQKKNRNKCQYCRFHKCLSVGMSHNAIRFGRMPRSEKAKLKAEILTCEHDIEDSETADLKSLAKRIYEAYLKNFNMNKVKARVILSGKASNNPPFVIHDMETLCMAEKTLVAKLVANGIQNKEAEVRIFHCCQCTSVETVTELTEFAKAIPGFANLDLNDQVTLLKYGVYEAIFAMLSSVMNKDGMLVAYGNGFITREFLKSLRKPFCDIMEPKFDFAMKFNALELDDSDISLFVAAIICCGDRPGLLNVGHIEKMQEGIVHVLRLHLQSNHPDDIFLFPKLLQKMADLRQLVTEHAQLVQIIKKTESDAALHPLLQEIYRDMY
Chain of Cellular tumor antigen p53 (Homo sapiens) (P04637 whole entry, looked up): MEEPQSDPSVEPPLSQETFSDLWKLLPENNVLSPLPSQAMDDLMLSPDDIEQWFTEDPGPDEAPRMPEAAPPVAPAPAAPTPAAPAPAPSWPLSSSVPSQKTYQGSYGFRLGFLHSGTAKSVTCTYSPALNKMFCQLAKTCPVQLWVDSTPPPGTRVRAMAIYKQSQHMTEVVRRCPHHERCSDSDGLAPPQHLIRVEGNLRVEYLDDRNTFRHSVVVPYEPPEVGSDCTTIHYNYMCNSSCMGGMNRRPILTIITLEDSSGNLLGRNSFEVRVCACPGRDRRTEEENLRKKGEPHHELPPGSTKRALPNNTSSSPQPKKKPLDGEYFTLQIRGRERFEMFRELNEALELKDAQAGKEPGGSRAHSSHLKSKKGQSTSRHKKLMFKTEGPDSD
Chain of human Retinoic Acid Receptor gamma (RARg), RARG (gene 5916) (P13631 whole entry, looked up, the tested form may be a part): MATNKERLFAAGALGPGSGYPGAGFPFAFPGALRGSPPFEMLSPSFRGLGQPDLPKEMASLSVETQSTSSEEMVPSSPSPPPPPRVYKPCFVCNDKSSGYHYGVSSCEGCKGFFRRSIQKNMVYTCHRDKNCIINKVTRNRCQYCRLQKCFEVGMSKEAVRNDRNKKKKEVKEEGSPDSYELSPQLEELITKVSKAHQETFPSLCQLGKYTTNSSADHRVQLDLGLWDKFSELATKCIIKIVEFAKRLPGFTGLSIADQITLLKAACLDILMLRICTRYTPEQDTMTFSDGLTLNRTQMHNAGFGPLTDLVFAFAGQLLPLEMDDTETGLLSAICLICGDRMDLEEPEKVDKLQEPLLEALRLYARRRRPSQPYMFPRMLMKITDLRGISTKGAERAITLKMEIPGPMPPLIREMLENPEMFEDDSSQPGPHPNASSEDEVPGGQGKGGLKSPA
Chain of human Peroxisome Proliferator-activated Receptor delta (PPARd), PPARD (gene 5467) (Q03181 whole entry, looked up): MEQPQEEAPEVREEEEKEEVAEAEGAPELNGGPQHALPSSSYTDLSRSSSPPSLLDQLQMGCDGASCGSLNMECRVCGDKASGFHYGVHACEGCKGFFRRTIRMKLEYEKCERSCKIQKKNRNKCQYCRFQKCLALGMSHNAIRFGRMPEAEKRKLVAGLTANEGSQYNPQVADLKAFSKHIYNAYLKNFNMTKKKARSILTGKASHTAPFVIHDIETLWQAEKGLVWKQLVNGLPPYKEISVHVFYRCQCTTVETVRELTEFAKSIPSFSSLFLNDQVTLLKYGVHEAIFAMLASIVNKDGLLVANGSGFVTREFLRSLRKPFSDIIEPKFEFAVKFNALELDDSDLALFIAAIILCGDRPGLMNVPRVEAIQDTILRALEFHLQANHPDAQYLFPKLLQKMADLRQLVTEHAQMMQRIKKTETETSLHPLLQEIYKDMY
Chain of Nuclear receptor subfamily 1 group I member 2 (Homo sapiens) (O75469 whole entry, looked up, the tested form may be a part): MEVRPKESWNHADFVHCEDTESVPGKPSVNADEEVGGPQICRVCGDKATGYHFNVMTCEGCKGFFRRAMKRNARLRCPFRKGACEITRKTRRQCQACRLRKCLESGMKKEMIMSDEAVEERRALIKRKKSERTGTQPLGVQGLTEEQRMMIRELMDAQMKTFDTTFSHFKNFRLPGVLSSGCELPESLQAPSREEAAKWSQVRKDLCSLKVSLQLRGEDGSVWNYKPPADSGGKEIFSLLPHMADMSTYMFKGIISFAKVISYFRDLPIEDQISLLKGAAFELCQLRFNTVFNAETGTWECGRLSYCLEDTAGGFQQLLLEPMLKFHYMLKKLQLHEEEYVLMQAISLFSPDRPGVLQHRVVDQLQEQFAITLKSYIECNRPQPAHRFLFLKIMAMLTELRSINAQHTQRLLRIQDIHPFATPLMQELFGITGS
Chain of human RAR-related Orphan Receptor gamma (RORg), RORC (gene 6097) (P51449 whole entry, looked up, the tested form may be a part): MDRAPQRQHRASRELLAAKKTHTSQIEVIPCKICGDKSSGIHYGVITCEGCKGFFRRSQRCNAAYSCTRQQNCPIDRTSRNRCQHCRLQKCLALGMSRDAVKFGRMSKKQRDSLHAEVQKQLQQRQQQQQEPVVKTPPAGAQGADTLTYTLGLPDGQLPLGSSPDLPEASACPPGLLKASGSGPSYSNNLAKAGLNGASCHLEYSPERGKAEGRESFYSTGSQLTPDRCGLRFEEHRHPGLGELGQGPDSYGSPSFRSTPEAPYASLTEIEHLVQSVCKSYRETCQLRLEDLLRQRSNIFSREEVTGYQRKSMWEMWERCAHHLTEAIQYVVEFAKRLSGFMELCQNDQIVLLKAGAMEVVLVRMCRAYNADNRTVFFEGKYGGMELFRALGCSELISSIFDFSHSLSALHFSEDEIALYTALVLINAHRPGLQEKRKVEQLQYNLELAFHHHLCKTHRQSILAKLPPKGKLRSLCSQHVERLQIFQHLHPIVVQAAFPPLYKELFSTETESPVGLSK
Chain of human Retinoic Acid Receptor beta (RARb), RARB (gene 5915) (P10826 whole entry, looked up, the tested form may be a part): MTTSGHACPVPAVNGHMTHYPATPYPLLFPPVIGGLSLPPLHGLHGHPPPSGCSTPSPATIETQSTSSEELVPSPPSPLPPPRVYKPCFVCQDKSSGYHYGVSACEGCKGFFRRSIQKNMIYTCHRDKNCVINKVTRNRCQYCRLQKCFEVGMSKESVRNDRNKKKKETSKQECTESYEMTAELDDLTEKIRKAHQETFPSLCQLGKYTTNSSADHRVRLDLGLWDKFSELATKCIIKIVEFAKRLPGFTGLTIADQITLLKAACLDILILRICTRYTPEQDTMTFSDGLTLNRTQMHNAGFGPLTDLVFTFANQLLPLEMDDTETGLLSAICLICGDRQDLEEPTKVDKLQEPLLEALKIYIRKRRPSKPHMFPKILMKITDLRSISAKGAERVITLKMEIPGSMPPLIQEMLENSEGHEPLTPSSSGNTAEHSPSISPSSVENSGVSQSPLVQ

Turning to `O=C1OC(=O)c2c(Br)c(Br)c(Br)c(Br)c21`, the compound was called inactive in assay [1], in [3], in [4], in [5], in assay [6] and in [7]. The compound was classed as inactive in [8]. Moreover, the AC50 in [2] was 100 µM (active).

In the case of `CC/C=C\CC/C=C/CO`, the outcome in assay [1], in assay [3], in assay [4] and in assay [5] was inactive. For the same compound, the AC50 in assay [2] is 48.2 µM (active); in assay [6] it was 52.9 µM (active).

As to `CCCCCCC(O)CCCCCCCCCCC(=O)O` (centres undefined), the compound was classed as inactive in assay [1], in [3], in assay [9], in [10], in assay [7] and in [8]. In assay [11], the call was inactive. Moreover, the AC50 was 27.3 µM (active) in [2], 5.01 µM (active) in assay [4], 12.1 µM (active) in assay [5] and 14.2 µM (active) in assay [6].

In the case of `BrCc1cccc(Oc2ccccc2)c1`, the compound was classed as inactive in assay [1], in assay [3] and in [4]. The results for the AC50 in [2], in assay [6] and in assay [7] were 58.4 µM (active), 44.8 µM (active) and 43.3 µM (active), respectively.

On to `CS(=O)(=O)c1ccc(Cl)cc1`, for which the compound was called inactive in assay [1], in [2], in [3], in assay [5], in [7] and in [12]. Moreover, the call in assay [11] was inactive.

Turning to `CCC(=O)OCCOc1ccccc1`, the call in [1], in assay [2], in assay [3], in assay [4] and in assay [12] was inactive.

As to `COc1ccccc1[N+](=O)[O-]`, the result in assay [1], in [2], in assay [13], in [7], in assay [12] and in [11] was inactive.

Consider `Nc1ccc(NCCO)c([N+](=O)[O-])c1`, for which the compound was classed as inactive in [1], in assay [13], in assay [4], in [5], in assay [6] and in assay [7]. Moreover, the result in [8] was inactive. Besides, the half-maximal activity concentration (AC50) in assay [2] was 24.1 µM (active).

For `CCCC1O[C@@H]2C[C@H]3[C@@H]4CCC5=CC(=O)C=C[C@]5(C)[C@H]4[C@@H](O)C[C@]3(C)[C@]2(C(=O)CO)O1` (some centres undefined), the call in [1], in assay [4], in assay [9], in [6] and in assay [8] was inactive. In addition, the AC50 is 78.9 µM (active) in assay [2] and 37.5 µM (active) in [13].

The values are drawn from PubChem BioAssay (EPA / NIEHS).
